# In PubChem BioAssay AID449762 (Southern Research Specialized Biocontainment Screening …, 2010):
# Among all 330,000 compounds or so, about 1,900 (0.58%) were called active. Not shown: some 4% with an inconclusive outcome. Rule as the data show it: inconclusive = inhibition above about 70% without an active follow-up result; inactive = below that. Only a sample is shown. Potency and affinity values are given separately.
# Experiment: M. tuberculosis growth inhibition, HTS (AID 449762);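 also: bacterial growth assessed after seven days of incubation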
# Conditions: M. tuberculosis H37Rv growth inhibition, 7H9 media; at 25 µM; active compounds read high
row,SMILES,inhibition
1,O=C(O)c1ccc(NC(=O)c2cccc(S(=O)(=O)Nc3ccc(C(=O)O)cc3)c2)cc1,-1.83% (inactive)
2,COc1ccccc1N1CCN(CC(=O)Nc2ccccc2C(=O)NCCc2ccccc2)CC1,33.8% (inactive)
3,O=C(CN1CCN(c2ccc(O)cc2)CC1)Nc1ccccc1C(=O)NCCc1ccccc1,-9.61% (inactive)
4,COc1cc(NS(=O)(=O)c2cc3c(cc2C)NC(=O)CO3)cc(OC)c1,-11.6% (inactive)
5,OC(COc1ccc(Cl)cc1Cl)Cn1ccnc1 (configuration not stated),-1.41% (inactive)
6,OC(Cn1ccnc1)c1ccc(Cl)cc1Cl (configuration not stated),-8.18% (inactive)
7,CCOC(=O)C1=C(CC)Nc2ccccc2N/C1=N\S(=O)(=O)c1ccccc1OC,-0.62% (inactive)
8,CC1(C)Cc2c(sc(NC(=O)C(C)(C)C)c2C#N)C(C)(C)N1,-3.46% (inactive)
9,Cc1ccc(N=c2ssnc2Cl)cc1,0.3% (inactive)
10,COc1cc(N=c2ssnc2Cl)cc(OC)c1OC,-3.23% (inactive)
11,O=C(O)c1ccc(S(=O)(=O)N2CCC(n3nnc4cc(C(F)(F)F)ccc43)CC2)cc1,1.41% (inactive)
12,C/C(=N\Nc1cc(Cl)nc(C)n1)c1ccccc1,5.34% (inactive)
13,C/C(=N\Nc1cc(Cl)nc(C)n1)c1ccc(C)cc1,66.8% (inactive)
14,Cc1ccc(S(=O)(=O)N2CCN(C(=O)COC(=O)/C=C/c3ccc(F)cc3)CC2)c(C)c1,-1.22% (inactive)
15,CCCOc1ccc(N2CC(C(=O)Nc3ccccc3C(=O)NC)CC2=O)cc1 (configuration not stated),-2.1% (inactive)
16,O=C(CSc1ncnc2nc[nH]c12)c1ccccc1,9.21% (inactive)
17,COc1ccc(C(=O)CSc2ncnc3nc[nH]c23)cc1,-0.73% (inactive)
18,O=C(c1ccc(Cl)cc1)C1CCN(C(=O)c2ccc(F)cc2)CC1,4.03% (inactive)
19,Cc1cc(C)cc(OC(=O)CCN2C(=O)c3ccccc3C2=O)c1,-5.68% (inactive)
20,Cc1ccc(OC(=O)CN2C(=O)c3ccccc3C2=O)cc1C,-4.28% (inactive)
21,CC(C)c1ccc(OCC(=O)N(Cc2ccco2)C2CCS(=O)(=O)C2)cc1 (configuration not stated),11.8% (inactive)
22,CCC(=O)N1CC(=O)Nc2ccc(F)cc2C1c1ccccc1 (configuration not stated),-3.58% (inactive)
23,CC(C)NC(=O)N(C)C[C@H]1Oc2c(NC(=O)C3CC3)cccc2C(=O)N([C@H](C)CO)C[C@@H]1C,1.1% (inactive)

row,SMILES,inhibition
1,CC(C)CCNC(=O)C(c1ccc(O)cc1)N(Cc1cccs1)C(=O)C1COc2ccccc2O1 (configuration not stated),22.4% (inactive)
2,CCOc1cccc(N(C(=O)C2COc3ccccc3O2)C(C(=O)NC2CCCCC2)c2ccc(O)cc2)c1 (configuration not stated),-4.43% (inactive)
3,CC(=O)N1CCOc2ccc(S(=O)(=O)N3CCC(C(=O)Nc4ccc(C)c(C)c4)CC3)cc21,5.83% (inactive)
4,CC(Oc1ccc2c3c(c(=O)oc2c1)CCCC3)C(=O)NCc1ccccn1 (configuration not stated),33.2% (inactive)
5,CC(Oc1cc2oc(=O)c3c(c2cc1Cl)CCC3)C(=O)NCc1ccccn1 (configuration not stated),31% (inactive)
6,CCNc1cc(N2CCN(C)CC2)ccc1[N+](=O)[O-],-1.18% (inactive)
7,COc1cccc(NC(=S)N2CCc3cc(OC)c(OC)cc3C2)c1,1.01% (inactive)
8,CCOc1ccc(S(=O)(=O)N(C)c2ccc(OCC(=O)NCc3ccc(C(=O)OC)cc3)cc2)cc1,-3.45% (inactive)
9,Cc1cccn2c(=O)c3cc(C(=O)NCCc4ccccc4)c(=N)n(CC4CCCO4)c3nc12 (configuration not stated),4.7% (inactive)
10,FC(F)(F)c1cc(Cl)c2nc(-c3ccccc3)cn2c1,4.79% (inactive)
11,COc1ccc(N(C(=O)Nc2ccc(Cl)cc2)C2=NCCC2)cc1,42.5% (inactive)
12,O=C(Nc1ccccc1)N(C1=NCCC1)c1ccc(OC(F)F)cc1,-0.82% (inactive)
13,COCC1CCN(C(=O)c2cc(COc3ccc(F)cc3F)on2)C1 (configuration not stated),-0.65% (inactive)
14,O=C(c1cc(COc2ccc(F)cc2F)on1)N1CC[C@@H]2CCCC[C@H]2C1,8.08% (inactive)
15,CC(NC(=O)c1cc(F)c(F)cc1Cl)C1CC2CCC1C2 (configuration not stated),9.14% (inactive)
16,O=C(Nc1cccc(F)c1)N1CCN(C/C=C/c2ccccc2)CC1,-4.24% (inactive)
17,Cc1cc(C)cc(NC(=O)N2CCN(C/C=C/c3ccccc3)CC2)c1,6.44% (inactive)
18,O=C1NC(=O)C2(Cc3ccccc3N3CCCC32)C(=O)N1Cc1ccccc1 (configuration not stated),-3.61% (inactive)
19,C=CCNC(=O)/C(=C/c1cn(-c2ccccc2)nc1-c1cccc([N+](=O)[O-])c1)NC(=O)c1ccccc1,9.03% (inactive)
20,NC(=O)/C(N=Nc1ccccc1)=N/Nc1ccccc1,63.8% (inactive)
21,O=[N+]([O-])/C(N=Nc1ccccc1)=N\Nc1ccccc1,-2.92% (inactive)
22,O=C(Cn1nnc(-c2ccc(S(=O)(=O)N3CCCC3)cc2)n1)Nc1ccccc1-n1cccc1,-4.45% (inactive)
23,CN(CC(=O)Nc1ccc(F)cc1[N+](=O)[O-])Cc1ccccc1,6.03% (inactive)

row,SMILES,inhibition
1,CCOC(=O)c1cc(/C(C)=N/OC(=O)c2ccc(Cl)cc2)on1,47.9% (inactive)
2,Cc1cc(C(=O)O/N=C(\N)c2ccc(C(C)(C)C)cc2)no1,0.64% (inactive)
3,COc1cccc2c(=O)c3c([nH]c12)OC(C)(C)C3,1.96% (inactive)
4,NC(=O)c1ccsc1NC(=O)c1cc(=O)c2ccccc2o1,1.83% (inactive)
5,CC1=C(C(N)=O)C(c2ccccc2F)NC(=O)N1 (configuration not stated),-4.59% (inactive)
6,O=C(N/N=C/c1ccc(F)cc1)c1cccc(NC(=O)c2ccc(F)cc2)c1,9.14% (inactive)
7,CC(C)(C)NC(=O)COC(=O)c1cc(Cl)ccc1[N+](=O)[O-],-0.3% (inactive)
8,CC(NC(=O)COC(=O)c1ccc(Cl)cc1O)c1ccc(F)cc1 (configuration not stated),2.35% (inactive)
9,CCOC(=O)c1ccc[n+](CC(=O)c2ccc(OC)cc2)c1,-6.92% (inactive)
10,CN(C)/C=C/C(=O)c1ccc([N+](=O)[O-])c(CS(=O)(=O)c2ccccc2)c1,4.59% (inactive)
11,OC1CCN(c2cc(-c3ccccc3)nc3cc(-c4ccc(F)cc4)nn23)CC1,14.2% (inactive)
12,Fc1ccc(-c2cc3nc(-c4ccccc4)cc(N4CCOCC4)n3n2)cc1,-0.86% (inactive)
13,O=C(CN1C(=O)S/C(=C\c2ccc(F)cc2)C1=O)Nc1cccc(S(=O)(=O)NCc2ccco2)c1,-0.96% (inactive)
14,C=CCNC(=O)C1CCN(c2cnccn2)CC1,1% (inactive)
15,Cc1ccnc(NC(=O)C2CCN(S(=O)(=O)c3cccc(C(F)(F)F)c3)CC2)c1,-6.67% (inactive)
16,Cn1c(O)c(C=Nc2ccc(Br)cc2)sc1=O,2% (inactive)
17,N=c1oc2ccccc2cc1C(=O)Nc1ccccc1,-6.06% (inactive)
18,N=c1oc2cc(O)ccc2cc1C(=O)Nc1ccccn1,9.75% (inactive)
19,O=C(NCc1nnc(SCC(=O)N2CCCC2)o1)c1ccc(F)cc1,-1.8% (inactive)
20,Cc1cc(C)c(C(=O)N(C)CC2CCCN(CCc3ccccc3F)C2)o1 (configuration not stated),7.36% (inactive)
21,CCOC(=O)C1(CCCc2ccccc2)CCN(C(=O)c2ccoc2)CC1,3.78% (inactive)
22,O=C(Nc1cn(-c2ccccc2)nc1-c1ccc(Cl)cc1)c1ccccc1,12.2% (inactive)
23,CC(=O)Nc1cn(-c2ccccc2)nc1-c1ccccc1,8.61% (inactive)

row,SMILES,inhibition
1,Oc1cc(NCCc2cccnc2)cc2cccnc12,11.9% (inactive)
2,NS(=O)(=O)c1cccc(NC(=O)c2ccc3nc[nH]c3c2)c1,1.29% (inactive)
3,CC12CCC(=O)N1C(C(=O)Nc1ccc(F)cc1)CS2 (configuration not stated),-9.52% (inactive)
4,CC(C)c1ccc(NC(=O)C2CSC3(C)CCC(=O)N23)cc1 (configuration not stated),5.83% (inactive)
5,Cc1ccc(CNC(=O)c2ccc(N3CCC4(CC3)CC(c3ccccc3)=NO4)c(NC(=O)c3ccc(Br)cc3)c2)cc1,-2.65% (inactive)
6,Cc1[nH]c(=O)[nH]c(=O)c1/C=C/C(=O)O,-3.99% (inactive)
7,Nc1c(C(=O)OCC(=O)NCc2ccccc2)[nH]c(=O)[nH]c1=O,1.89% (inactive)
8,COc1ccc(-c2cc(C(F)F)n3ncc(C(=O)N4CCc5ccccc5C4)c3n2)cc1,15.6% (inactive)
9,Cc1cc(C(F)F)n2ncc(C(=O)N3CCc4ccccc4C3)c2n1,-2.51% (inactive)
10,CCN(CC(=O)Nc1c(F)cccc1F)C(=O)c1ccc2c(c1)OCO2,-12.6% (inactive)
11,COc1ccc(S(=O)(=O)CC(O)CN2CCCC2=O)cc1 (configuration not stated),-0.37% (inactive)
12,COc1cccc(N2C(=O)CN(Cc3ccc(OC)c(OC)c3)C2=S)c1,2.7% (inactive)
13,C/C(CC1CC2=C(CC1(C)C)C(C)(C)CCC2)=N\NC(N)=S (configuration not stated),-0.2% (inactive)
14,CC1=C(CC/C(C)=N/NC(N)=S)C(C)(C)CCC1,12% (inactive)
15,CC(C)n1ncc2c(C(=O)Nc3ccc(S(C)(=O)=O)cc3)cc(C3CC3)nc21,2.05% (inactive)
16,CCn1c(=O)cc(SCC(=O)Nc2ccc(OC)c(OC)c2)c2ccccc21,-7.13% (inactive)
17,Cc1cc(C)cc(NC(=S)N2CCC(NC(=O)C3CCCCC3)CC2)c1,-1.01% (inactive)
18,CCOP(=O)(OCC)C(O)c1cc(OC)c(OC)c(OC)c1 (configuration not stated),0.28% (inactive)
19,Cc1csc(CNc2ncnc3ccc(-c4cccnc4)cc23)c1,2.87% (inactive)
20,C(=N\NC1=Nc2cccc3cccc1c23)/c1ccccc1,9.94% (inactive)
21,Fc1ccc(/C=N/NC2=Nc3cccc4cccc2c34)cc1,-8.86% (inactive)
22,CC(=O)c1c(C)[nH]c(C(=O)Nc2cccc(S(=O)(=O)N3CCOCC3)c2)c1C,-28% (inactive)
23,O=C(O)CNC(=S)NCc1ccccc1,-1.14% (inactive)
